# How the values were obtained:
# Test in all cases: DAPPL (digital affinity profiling via proximity ligation, sequencing); 10 mM Tris-HCl pH 7.5, 50 mM NaCl, 1 mM DTT, 4% glycerol, room temperature, 30 min; GST-TFs on glutathione beads, 16-mer random dsDNA library, 0.1% formaldehyde crosslink after washing; high values mean tight binding
# [1] = molecular target: T1, FLI1 (Homo sapiens, UniProt Q01543 1-452); settings: protein: recombinant; tags: N-terminal GST; dsDNA, one strand shown
# T1 sequence: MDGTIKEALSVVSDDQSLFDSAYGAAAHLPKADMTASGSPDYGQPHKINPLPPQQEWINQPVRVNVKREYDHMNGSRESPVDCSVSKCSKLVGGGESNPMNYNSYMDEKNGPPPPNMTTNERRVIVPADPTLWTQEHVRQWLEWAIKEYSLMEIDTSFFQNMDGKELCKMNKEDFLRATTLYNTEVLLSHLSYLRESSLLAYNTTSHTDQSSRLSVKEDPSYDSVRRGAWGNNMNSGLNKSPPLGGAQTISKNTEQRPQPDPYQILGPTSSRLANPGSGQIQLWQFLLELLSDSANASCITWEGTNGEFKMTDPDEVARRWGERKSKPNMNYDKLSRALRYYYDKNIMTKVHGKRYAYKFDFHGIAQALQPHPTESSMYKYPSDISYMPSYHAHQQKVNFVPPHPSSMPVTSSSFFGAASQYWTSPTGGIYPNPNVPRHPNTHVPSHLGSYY
# How it was run: (§1)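 Human transcription factors carrying a GST fusion were produced in yeast, bound to glutathione beads, tagged with DNA barcodes and pooled together with a tag-only sample. Each pool was held with 200 nmole of a random double-stranded 16-mer DNA library in Tris/NaCl/DTT/glycerol buffer for 30 min at room temperature, then washed, crosslinked in 0.1% formaldehyde, proximity-ligated with BsaI/T4 ligase (1 h, 37 °C), PCR-amplified and sequenced on an Illumina NextSeq500. Binding signal is the read frequency of each hexamer for a given factor divided by its frequency in the tag-only sample.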
# [2] = molecular target: T2, ELK1 (Homo sapiens, UniProt P19419 1-428); settings: protein: recombinant; tags: N-terminal GST; dsDNA, one strand shown
# T2 sequence: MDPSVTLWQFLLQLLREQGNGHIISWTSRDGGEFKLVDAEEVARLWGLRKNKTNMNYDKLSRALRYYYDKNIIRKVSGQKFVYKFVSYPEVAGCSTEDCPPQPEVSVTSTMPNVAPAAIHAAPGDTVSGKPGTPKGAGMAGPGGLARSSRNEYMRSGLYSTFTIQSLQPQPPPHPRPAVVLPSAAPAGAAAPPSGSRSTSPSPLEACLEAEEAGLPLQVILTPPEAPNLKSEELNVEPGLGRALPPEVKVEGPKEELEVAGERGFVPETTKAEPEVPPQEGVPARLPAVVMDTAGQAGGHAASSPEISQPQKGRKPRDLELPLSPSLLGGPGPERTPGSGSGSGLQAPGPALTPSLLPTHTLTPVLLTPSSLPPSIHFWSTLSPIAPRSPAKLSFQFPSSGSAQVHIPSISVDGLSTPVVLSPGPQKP
# How it was run: as §1
# [3] = molecular target: T3, GABPA (Homo sapiens, UniProt Q06546 1-454); settings: protein: recombinant; tags: N-terminal GST; dsDNA, one strand shown
# T3 sequence: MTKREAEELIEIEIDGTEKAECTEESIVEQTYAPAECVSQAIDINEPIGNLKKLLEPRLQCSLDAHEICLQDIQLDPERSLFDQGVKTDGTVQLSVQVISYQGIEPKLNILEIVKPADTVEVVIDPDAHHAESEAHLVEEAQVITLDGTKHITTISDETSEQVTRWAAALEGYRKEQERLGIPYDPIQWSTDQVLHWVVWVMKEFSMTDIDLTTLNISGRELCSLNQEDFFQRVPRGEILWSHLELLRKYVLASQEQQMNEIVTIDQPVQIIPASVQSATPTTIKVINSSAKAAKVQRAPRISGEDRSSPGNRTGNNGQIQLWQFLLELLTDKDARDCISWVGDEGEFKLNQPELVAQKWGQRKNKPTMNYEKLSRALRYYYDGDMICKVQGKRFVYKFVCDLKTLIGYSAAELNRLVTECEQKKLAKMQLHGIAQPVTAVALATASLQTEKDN
# How it was run: as §1
# [4] = molecular target: T4, ERG (Homo sapiens, UniProt P11308 1-479); settings: protein: recombinant; tags: N-terminal GST; dsDNA, one strand shown
# T4 sequence: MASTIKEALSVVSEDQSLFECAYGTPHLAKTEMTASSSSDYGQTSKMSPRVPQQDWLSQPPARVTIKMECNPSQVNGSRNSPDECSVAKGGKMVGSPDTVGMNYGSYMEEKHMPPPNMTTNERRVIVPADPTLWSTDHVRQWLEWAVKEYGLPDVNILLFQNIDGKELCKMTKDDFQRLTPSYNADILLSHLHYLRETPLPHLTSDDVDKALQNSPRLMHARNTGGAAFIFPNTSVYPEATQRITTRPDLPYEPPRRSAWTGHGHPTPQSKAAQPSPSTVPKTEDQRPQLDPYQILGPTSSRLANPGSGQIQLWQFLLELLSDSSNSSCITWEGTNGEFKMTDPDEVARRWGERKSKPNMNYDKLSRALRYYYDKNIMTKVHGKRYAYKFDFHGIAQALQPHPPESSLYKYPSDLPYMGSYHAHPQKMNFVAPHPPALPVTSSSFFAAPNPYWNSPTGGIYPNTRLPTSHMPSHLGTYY
# How it was run: as §1
# [5] = molecular target: ELF1 (Homo sapiens, UniProt P32519 1-619); settings: protein: recombinant; tags: N-terminal GST; dsDNA, one strand shown
# Sequence of ELF1 (P32519 whole entry): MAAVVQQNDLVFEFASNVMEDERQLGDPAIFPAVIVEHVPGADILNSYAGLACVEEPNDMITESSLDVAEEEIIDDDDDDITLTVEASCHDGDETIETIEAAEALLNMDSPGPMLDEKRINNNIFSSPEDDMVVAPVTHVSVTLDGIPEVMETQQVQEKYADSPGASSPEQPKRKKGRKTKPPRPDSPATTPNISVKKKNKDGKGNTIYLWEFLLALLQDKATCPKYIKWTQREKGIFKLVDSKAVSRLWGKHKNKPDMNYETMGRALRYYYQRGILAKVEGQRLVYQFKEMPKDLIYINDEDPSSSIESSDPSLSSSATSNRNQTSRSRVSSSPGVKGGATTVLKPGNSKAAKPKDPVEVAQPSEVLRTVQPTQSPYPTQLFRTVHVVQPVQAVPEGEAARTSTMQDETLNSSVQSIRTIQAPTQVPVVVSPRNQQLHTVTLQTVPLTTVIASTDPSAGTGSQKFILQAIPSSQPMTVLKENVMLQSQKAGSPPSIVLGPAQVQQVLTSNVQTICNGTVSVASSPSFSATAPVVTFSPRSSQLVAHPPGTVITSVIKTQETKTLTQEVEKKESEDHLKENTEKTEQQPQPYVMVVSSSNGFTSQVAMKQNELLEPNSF
# How it was run: as §1
# [6] = molecular target: T5, EHF (Homo sapiens, UniProt Q9NZC4 1-300); settings: protein: recombinant; tags: N-terminal GST; dsDNA, one strand shown
# T5 sequence: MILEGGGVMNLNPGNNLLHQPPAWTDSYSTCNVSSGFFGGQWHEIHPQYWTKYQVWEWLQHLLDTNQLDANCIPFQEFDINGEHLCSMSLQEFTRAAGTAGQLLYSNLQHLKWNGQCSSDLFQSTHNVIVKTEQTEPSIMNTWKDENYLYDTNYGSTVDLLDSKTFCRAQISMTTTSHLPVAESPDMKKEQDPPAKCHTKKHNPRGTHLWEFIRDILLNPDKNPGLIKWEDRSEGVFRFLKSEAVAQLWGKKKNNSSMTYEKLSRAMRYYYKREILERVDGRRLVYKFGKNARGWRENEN
# How it was run: as §1
# [7] = molecular target: SPI1 (Homo sapiens, UniProt P17947 1-270); settings: protein: recombinant; tags: N-terminal GST; dsDNA, one strand shown
# How it was run: as §1
# [8] = molecular target: SPIB (Homo sapiens, UniProt Q01892 1-262); settings: protein: recombinant; tags: N-terminal GST; dsDNA, one strand shown
# Sequence of SPIB (Q01892 whole entry): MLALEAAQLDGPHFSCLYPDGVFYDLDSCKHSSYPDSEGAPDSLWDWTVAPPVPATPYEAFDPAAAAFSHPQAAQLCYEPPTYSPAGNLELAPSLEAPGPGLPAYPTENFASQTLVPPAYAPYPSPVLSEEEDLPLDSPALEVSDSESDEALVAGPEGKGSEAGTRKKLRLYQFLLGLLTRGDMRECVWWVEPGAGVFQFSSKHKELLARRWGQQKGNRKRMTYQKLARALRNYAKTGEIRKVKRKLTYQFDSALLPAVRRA
# How it was run: as §1
# [9] = molecular target: T6, ELK3 (Homo sapiens, UniProt P41970 1-407); settings: protein: recombinant; tags: N-terminal GST; dsDNA, one strand shown
# T6 sequence: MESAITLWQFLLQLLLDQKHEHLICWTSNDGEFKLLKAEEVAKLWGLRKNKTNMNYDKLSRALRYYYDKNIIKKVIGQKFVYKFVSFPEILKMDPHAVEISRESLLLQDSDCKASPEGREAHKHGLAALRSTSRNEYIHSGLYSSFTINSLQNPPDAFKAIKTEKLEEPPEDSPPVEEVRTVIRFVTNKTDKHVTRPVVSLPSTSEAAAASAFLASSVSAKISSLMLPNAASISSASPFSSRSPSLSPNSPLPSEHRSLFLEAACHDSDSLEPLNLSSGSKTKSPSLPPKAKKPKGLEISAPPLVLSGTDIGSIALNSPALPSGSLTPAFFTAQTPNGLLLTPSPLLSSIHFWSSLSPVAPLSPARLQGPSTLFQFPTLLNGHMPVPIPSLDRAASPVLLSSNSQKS
# How it was run: as §1
# [10] = molecular target: T7, FEV (Homo sapiens, UniProt Q99581 1-238); settings: protein: recombinant; tags: N-terminal GST; dsDNA, one strand shown
# T7 sequence: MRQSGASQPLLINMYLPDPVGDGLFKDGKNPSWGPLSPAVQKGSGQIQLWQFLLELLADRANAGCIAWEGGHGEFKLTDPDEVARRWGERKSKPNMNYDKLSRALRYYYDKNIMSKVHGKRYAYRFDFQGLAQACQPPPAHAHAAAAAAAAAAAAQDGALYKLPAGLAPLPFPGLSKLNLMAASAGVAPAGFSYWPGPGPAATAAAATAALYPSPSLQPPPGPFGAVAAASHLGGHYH
# How it was run: as §1
# [11] = molecular target: ETV5 (Homo sapiens, UniProt P41161 1-510); settings: protein: recombinant; tags: N-terminal GST; dsDNA, one strand shown
# Sequence of ETV5 (P41161 whole entry): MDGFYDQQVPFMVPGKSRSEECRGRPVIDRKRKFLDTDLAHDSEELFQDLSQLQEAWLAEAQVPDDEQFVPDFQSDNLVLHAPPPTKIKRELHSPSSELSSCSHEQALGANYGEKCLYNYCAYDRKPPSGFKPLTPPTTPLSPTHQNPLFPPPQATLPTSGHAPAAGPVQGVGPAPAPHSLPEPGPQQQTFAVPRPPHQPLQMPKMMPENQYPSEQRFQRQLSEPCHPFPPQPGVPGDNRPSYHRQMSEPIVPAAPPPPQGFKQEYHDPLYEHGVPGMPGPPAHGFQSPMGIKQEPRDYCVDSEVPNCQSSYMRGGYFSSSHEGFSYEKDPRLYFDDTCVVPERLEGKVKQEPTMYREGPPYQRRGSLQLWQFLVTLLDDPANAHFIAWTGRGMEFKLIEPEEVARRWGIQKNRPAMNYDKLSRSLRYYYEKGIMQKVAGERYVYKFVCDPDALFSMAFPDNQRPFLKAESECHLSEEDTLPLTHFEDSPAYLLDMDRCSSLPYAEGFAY
# How it was run: as §1
# [12] = molecular target: HSF1 (Homo sapiens, UniProt Q00613 1-529); settings: protein: recombinant; tags: N-terminal GST; chain copies: 3; dsDNA, one strand shown
# Sequence of HSF1 (Q00613 whole entry): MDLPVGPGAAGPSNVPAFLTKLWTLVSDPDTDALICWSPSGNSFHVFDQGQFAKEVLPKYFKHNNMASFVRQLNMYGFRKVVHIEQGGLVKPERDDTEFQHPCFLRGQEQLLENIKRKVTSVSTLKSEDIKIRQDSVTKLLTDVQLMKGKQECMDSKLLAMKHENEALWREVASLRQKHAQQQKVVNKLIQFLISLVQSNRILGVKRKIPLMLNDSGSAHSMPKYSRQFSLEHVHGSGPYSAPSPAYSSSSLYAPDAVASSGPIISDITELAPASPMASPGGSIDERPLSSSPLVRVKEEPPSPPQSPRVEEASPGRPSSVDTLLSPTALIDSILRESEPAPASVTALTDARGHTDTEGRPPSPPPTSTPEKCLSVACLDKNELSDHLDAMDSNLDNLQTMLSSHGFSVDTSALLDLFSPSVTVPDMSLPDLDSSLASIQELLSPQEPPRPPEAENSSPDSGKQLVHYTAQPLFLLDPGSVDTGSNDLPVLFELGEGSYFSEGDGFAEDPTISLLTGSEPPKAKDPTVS
# How it was run: as §1
# [13] = molecular target: T8, SPIC (Homo sapiens, UniProt Q8N5J4 1-248); settings: protein: recombinant; tags: N-terminal GST; dsDNA, one strand shown
# T8 sequence: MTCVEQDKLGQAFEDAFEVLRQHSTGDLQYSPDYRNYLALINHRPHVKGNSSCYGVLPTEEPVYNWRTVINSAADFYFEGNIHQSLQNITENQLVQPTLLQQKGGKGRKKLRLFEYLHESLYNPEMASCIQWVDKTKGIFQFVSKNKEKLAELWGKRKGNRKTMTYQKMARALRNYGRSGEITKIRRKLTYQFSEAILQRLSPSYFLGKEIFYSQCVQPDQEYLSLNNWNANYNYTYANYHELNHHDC
# How it was run: as §1
# [14] = molecular target: ELF4 (Homo sapiens, UniProt Q99607 1-663); settings: protein: recombinant; tags: N-terminal GST; dsDNA, one strand shown
# Sequence of ELF4 (Q99607 whole entry): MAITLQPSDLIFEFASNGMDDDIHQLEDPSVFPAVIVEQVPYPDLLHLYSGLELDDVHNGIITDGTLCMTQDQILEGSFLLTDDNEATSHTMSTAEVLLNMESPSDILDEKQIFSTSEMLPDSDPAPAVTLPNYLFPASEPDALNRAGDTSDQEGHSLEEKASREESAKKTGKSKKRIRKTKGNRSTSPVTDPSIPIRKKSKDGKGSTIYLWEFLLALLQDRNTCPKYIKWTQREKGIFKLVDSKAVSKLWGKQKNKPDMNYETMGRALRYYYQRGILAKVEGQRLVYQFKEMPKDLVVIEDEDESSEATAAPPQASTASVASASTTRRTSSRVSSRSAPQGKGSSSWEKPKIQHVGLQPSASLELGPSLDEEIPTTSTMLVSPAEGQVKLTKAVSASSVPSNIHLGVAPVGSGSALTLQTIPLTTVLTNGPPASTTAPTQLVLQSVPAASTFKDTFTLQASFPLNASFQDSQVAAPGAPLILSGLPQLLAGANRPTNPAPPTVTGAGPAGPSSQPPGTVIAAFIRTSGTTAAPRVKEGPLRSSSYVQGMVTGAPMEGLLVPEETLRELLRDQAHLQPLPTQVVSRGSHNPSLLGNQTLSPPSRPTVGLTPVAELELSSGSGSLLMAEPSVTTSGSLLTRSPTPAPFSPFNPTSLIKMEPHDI
# How it was run: as §1
# [15] = molecular target: T9, ELK4 (Homo sapiens, UniProt P28324-2 1-405); settings: protein: recombinant; tags: N-terminal GST; dsDNA, one strand shown
# T9 sequence: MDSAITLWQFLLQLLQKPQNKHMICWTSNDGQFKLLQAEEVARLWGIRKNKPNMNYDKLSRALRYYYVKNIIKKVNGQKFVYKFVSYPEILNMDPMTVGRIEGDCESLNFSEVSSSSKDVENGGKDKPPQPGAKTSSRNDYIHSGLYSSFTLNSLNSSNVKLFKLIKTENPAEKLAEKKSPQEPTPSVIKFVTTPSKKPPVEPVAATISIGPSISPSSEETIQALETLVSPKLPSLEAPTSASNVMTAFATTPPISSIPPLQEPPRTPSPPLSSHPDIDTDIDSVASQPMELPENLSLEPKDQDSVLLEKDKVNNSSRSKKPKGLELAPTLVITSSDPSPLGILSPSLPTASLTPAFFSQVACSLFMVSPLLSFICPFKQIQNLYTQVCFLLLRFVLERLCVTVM
# How it was run: as §1
# [16] = molecular target: T10, ETV2 (Homo sapiens, UniProt O00321 1-342); settings: protein: recombinant; tags: N-terminal GST; dsDNA, one strand shown
# T10 sequence: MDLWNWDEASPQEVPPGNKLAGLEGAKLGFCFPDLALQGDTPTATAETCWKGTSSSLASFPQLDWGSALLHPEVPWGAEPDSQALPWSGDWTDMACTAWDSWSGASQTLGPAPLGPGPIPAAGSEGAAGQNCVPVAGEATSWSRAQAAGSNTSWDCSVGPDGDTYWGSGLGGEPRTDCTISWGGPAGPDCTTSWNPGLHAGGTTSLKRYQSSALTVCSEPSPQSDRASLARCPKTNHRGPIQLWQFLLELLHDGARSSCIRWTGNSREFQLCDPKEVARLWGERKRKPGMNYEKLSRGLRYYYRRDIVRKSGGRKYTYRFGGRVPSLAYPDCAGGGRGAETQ
# How it was run: as §1
# [17] = molecular target: T11, ELF3 (Homo sapiens, UniProt P78545 1-371); settings: protein: recombinant; tags: N-terminal GST; dsDNA, one strand shown
# T11 sequence: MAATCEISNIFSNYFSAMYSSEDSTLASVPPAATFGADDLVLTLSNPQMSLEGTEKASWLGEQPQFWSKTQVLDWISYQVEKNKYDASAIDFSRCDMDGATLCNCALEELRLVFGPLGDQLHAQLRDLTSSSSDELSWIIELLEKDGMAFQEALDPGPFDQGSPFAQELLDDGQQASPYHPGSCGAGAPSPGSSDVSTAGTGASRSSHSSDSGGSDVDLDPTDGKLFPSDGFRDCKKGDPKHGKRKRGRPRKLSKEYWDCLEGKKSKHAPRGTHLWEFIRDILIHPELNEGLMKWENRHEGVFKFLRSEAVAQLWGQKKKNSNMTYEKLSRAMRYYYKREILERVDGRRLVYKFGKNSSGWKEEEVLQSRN
# How it was run: as §1
# [18] = molecular target: ETV1 (Homo sapiens, UniProt P50549 1-477); settings: protein: recombinant; tags: N-terminal GST; dsDNA, one strand shown
# Sequence of ETV1 (P50549 whole entry): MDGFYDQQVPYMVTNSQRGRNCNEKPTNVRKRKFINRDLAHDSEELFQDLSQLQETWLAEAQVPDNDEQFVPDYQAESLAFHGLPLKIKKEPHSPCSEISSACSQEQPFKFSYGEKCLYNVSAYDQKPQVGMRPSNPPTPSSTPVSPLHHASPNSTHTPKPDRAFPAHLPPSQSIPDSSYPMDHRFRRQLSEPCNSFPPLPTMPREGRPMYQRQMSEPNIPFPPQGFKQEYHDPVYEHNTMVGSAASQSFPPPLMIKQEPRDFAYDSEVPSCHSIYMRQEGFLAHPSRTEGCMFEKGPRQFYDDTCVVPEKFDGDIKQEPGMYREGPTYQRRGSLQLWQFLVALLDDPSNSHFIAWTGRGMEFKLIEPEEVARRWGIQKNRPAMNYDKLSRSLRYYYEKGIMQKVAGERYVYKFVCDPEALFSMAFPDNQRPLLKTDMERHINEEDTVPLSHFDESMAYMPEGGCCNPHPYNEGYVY
# How it was run: as §1
sequence,measurement,setting,value
CACTCC,binding signal,[1],"1.27 fold enrichment (6-mer frequency, TF over GST control)"
same,binding signal,[2],"1.41 fold enrichment (6-mer frequency, TF over GST control)"
same,binding signal,[3],"1.32 fold enrichment (6-mer frequency, TF over GST control)"
same,binding signal,[4],"1.29 fold enrichment (6-mer frequency, TF over GST control)"
same,binding signal,[5],"1.34 fold enrichment (6-mer frequency, TF over GST control)"
same,binding signal,[6],"1.17 fold enrichment (6-mer frequency, TF over GST control)"
same,binding signal,[7],"1.23 fold enrichment (6-mer frequency, TF over GST control)"
same,binding signal,[8],"1.33 fold enrichment (6-mer frequency, TF over GST control)"
same,binding signal,[9],"1.27 fold enrichment (6-mer frequency, TF over GST control)"
same,binding signal,[10],"1.28 fold enrichment (6-mer frequency, TF over GST control)"
same,binding signal,[11],"1.27 fold enrichment (6-mer frequency, TF over GST control)"
same,binding signal,[12],"1.05 fold enrichment (6-mer frequency, TF over GST control)"
same,binding signal,[13],"1.28 fold enrichment (6-mer frequency, TF over GST control)"
same,binding signal,[14],"1.34 fold enrichment (6-mer frequency, TF over GST control)"
same,binding signal,[15],"1.35 fold enrichment (6-mer frequency, TF over GST control)"
same,binding signal,[16],"1.17 fold enrichment (6-mer frequency, TF over GST control)"
same,binding signal,[17],"1.23 fold enrichment (6-mer frequency, TF over GST control)"
same,binding signal,[18],"1.27 fold enrichment (6-mer frequency, TF over GST control)"
